Laboratory results: PubChem BioAssay AID1159580 (chemical genetic matrix, 2015)
The campaign covered roughly 5,500 compounds. About 2,000 (36%) were called active. Not shown: some 18% with an inconclusive outcome. Rule as the data show it: active = normalized growth mostly below about 0.91 (no sharp cut-off); inconclusive = no clear call, values can overlap the other calls; inactive = mostly above about 0.92. The list shows a part of the results.

Experiment: chemical genetic growth profiling, strain panel (AID 1159580);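 also: tested at 20 µM; growth read once vehicle control cultures reached saturation at 30 °C; 1 = growth at the plate median or of vehicle wells; lower values mean less growth of the strain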
Settings: growth OD
[1] = S. cerevisiae deletion strains, locus YHR030C, strain SLT2, active compounds read low
[2] = S. cerevisiae deletion strains, locus YHR079C, strain IRE1, active compounds read low
[3] = S. cerevisiae deletion strains, locus YJL095W, strain BCK1, active compounds read low
[4] = S. cerevisiae deletion strains, locus YJR066W, strain TOR1, active compounds read low
[5] = S. cerevisiae deletion strains, locus YLR113W, strain HOG1, active compounds read low
[6] = S. cerevisiae deletion strains, locus YNL183C, strain NPR1, active compounds read low
[7] = S. cerevisiae deletion strains, locus YOR231W, strain MKK1, active compounds read low
[8] = S. cerevisiae deletion strains, locus YPL256C, strain CLN2, active compounds read low
[9] = S. cerevisiae deletion strains, locus YDL101C, strain DUN1, active compounds read low
[10] = S. cerevisiae deletion strains, locus YAR019C, strain CDC15, active compounds read low
[11] = S. cerevisiae deletion strains, locus YBL105C, strain PKC1, active compounds read low
[12] = S. cerevisiae deletion strains, locus YBR135W, strain CKS1, active compounds read low
[13] = S. cerevisiae deletion strains, locus YBR136W, strain MEC1, active compounds read low
[14] = S. cerevisiae deletion strains, locus YBR160W, strain CDC28, active compounds read low
[15] = S. cerevisiae deletion strains, locus YDL017W, strain CDC7, active compounds read low
[16] = S. cerevisiae deletion strains, locus YDL028C, strain MPS1, active compounds read low
[17] = S. cerevisiae deletion strains, locus YDL108W, strain KIN28, active compounds read low
[18] = S. cerevisiae deletion strains, locus YDL132W, strain cdc53, active compounds read low
[19] = S. cerevisiae deletion strains, locus YDL214C, strain PRR2, active compounds read low
[20] = S. cerevisiae deletion strains, locus YDR052C, strain DBF4, active compounds read low
[21] = S. cerevisiae deletion strains, locus YDR054C, strain cdc34, active compounds read low
[22] = S. cerevisiae deletion strains, locus YDR226W, strain ADK1, active compounds read low
[23] = S. cerevisiae deletion strains, locus YDR477W, strain SNF1, active compounds read low
[24] = S. cerevisiae deletion strains, locus YER123W, strain YCK3, active compounds read low
[25] = S. cerevisiae deletion strains, locus YER133W, strain GLC7, active compounds read low
[26] = S. cerevisiae deletion strains, locus YFL009W, strain cdc4, active compounds read low
[27] = S. cerevisiae deletion strains, locus YFL029C, strain CAK1, active compounds read low
[28] = S. cerevisiae deletion strains, locus YFR003C, strain YPI1, active compounds read low
[29] = S. cerevisiae deletion strains, locus YFR019W, strain FAB1, active compounds read low
[30] = S. cerevisiae deletion strains, locus YFR028C, strain CDC14, active compounds read low
[31] = S. cerevisiae deletion strains, locus YGR040W, strain KSS1, active compounds read low
[32] = S. cerevisiae deletion strains, locus YGR052W, strain FMP48, active compounds read low
[33] = S. cerevisiae deletion strains, locus YGR092W, strain DBF2, active compounds read low
[34] = S. cerevisiae deletion strains, locus YHR082C, strain KSP1, active compounds read low
[35] = S. cerevisiae deletion strains, locus YHR205W, strain SCH9, active compounds read low
[36] = S. cerevisiae deletion strains, locus YIL147C, strain SLN1, active compounds read low
[37] = S. cerevisiae deletion strains, locus YJL128C, strain PBS2, active compounds read low
[38] = S. cerevisiae deletion strains, locus YJL157C, strain FAR1, active compounds read low
[39] = S. cerevisiae deletion strains, locus YJR016C, strain ILV3, active compounds read low
[40] = S. cerevisiae deletion strains, locus YJR066W, strain TOR1 (second series), active compounds read low
[41] = S. cerevisiae deletion strains, locus YKL048C, strain ELM1, active compounds read low
[42] = S. cerevisiae deletion strains, locus YKL067W, strain YNK1, active compounds read low
[43] = S. cerevisiae deletion strains, locus YKL101W, strain HSL1, active compounds read low
[44] = S. cerevisiae deletion strains, locus YKL193C, strain SDS22, active compounds read low
[45] = S. cerevisiae deletion strains, locus YKL203C, strain TOR2, active compounds read low
[46] = S. cerevisiae deletion strains, locus YLR133W, strain CKI1, active compounds read low
[47] = S. cerevisiae deletion strains, locus YLR403W, strain SFP1, active compounds read low
[48] = S. cerevisiae deletion strains, locus YML070W, strain DAK1, active compounds read low
[49] = S. cerevisiae deletion strains, locus YMR001C, strain CDC5, active compounds read low
[50] = S. cerevisiae deletion strains, locus YMR205C, strain PFK2 (second series), active compounds read low
[51] = S. cerevisiae deletion strains, locus YMR277W, strain FCP1, active compounds read low
[52] = S. cerevisiae deletion strains, locus YNL006W, strain LST8, active compounds read low
[53] = S. cerevisiae deletion strains, locus YNL020C, strain ARK1, active compounds read low
[54] = S. cerevisiae deletion strains, locus YNL161W, strain CBK1, active compounds read low
[55] = S. cerevisiae deletion strains, locus YNL207W, strain RIO2, active compounds read low
[56] = S. cerevisiae deletion strains, locus YNL222W, strain SSU72, active compounds read low
[57] = S. cerevisiae deletion strains, locus YNL307C, strain MCK1 (second series), active compounds read low
[58] = S. cerevisiae deletion strains, locus YOL078W, strain AVO1, active compounds read low
[59] = S. cerevisiae deletion strains, locus YOL136C, strain PFK27, active compounds read low
[60] = S. cerevisiae deletion strains, locus YOR061W, strain CKA2, active compounds read low
[61] = S. cerevisiae deletion strains, locus YOR119C, strain RIO1, active compounds read low
[62] = S. cerevisiae deletion strains, locus YOR329C, strain SCD5, active compounds read low
[63] = S. cerevisiae deletion strains, locus YPL031C, strain PHO85, active compounds read low
[64] = S. cerevisiae deletion strains, locus YPL153C, strain RAD53, active compounds read low
[65] = S. cerevisiae deletion strains, locus YPL204W, strain HRR25, active compounds read low
[66] = S. cerevisiae deletion strains, locus YPL209C, strain IPL1, active compounds read low
[67] = S. cerevisiae deletion strains, locus YPR025C, strain CCL1, active compounds read low
[68] = S. cerevisiae deletion strains, locus YPR106W, strain ISR1, active compounds read low
[69] = S. cerevisiae deletion strains, locus YPR111W, strain DBF20, active compounds read low
[70] = S. cerevisiae deletion strains, strain NNK1, active compounds read low
[71] = S. cerevisiae deletion strains, strain TSCII, active compounds read low

Measured: normalized growth

CC(N)C12CC3CC(CC(C3)C1)C2 (stereo unspecified)
inactive: [1] 0.992 | [2] 0.977 | [3] 0.989 | [4] 0.935 | [5] 1.02 | [6] 0.944 | [7] 1.01 | [8] 0.979

CCOC(=O)N/N=C\c1ccccc1OCC
inactive: S. cerevisiae deletion strains, locus YAL013W, strain DEP1, active compounds read low 1.02 | S. cerevisiae deletion strains, locus YBR229C, strain ROT2, active compounds read low 0.998 | S. cerevisiae deletion strains, locus YCL061C, strain MRC1, active compounds read low 1.02 | [9] 1.01 | S. cerevisiae deletion strains, locus YDL134C, strain PPH21, active compounds read low 1.02 | S. cerevisiae deletion strains, locus YDR150W, strain NUM1, active compounds read low 0.923 | S. cerevisiae deletion strains, locus YEL061C, strain CIN8, active compounds read low 1.02 | S. cerevisiae deletion strains, locus YGR078C, strain PAC10, active compounds read low 1 | S. cerevisiae deletion strains, locus YGR229C, strain SMI1, active compounds read low 1.01 | [1] 1.02 | S. cerevisiae deletion strains, locus YHR087W, strain rtc3, active compounds read low 0.992 | S. cerevisiae deletion strains, locus YJR043C, strain POL32, active compounds read low 1.02 | S. cerevisiae deletion strains, locus YJR075W, strain HOC1, active compounds read low 0.985 | S. cerevisiae deletion strains, locus YKL190W, strain CNB1, active compounds read low 1 | S. cerevisiae deletion strains, locus YLR039C, strain RIC1, active compounds read low 0.931 | S. cerevisiae deletion strains, locus YLR058C, strain SHM2 (second series), active compounds read low 0.995 | S. cerevisiae deletion strains, locus YLR085C, strain ARP6, active compounds read low 1.04 | S. cerevisiae deletion strains, locus YLR262C, strain YPT6, active compounds read low 0.917 | S. cerevisiae deletion strains, locus YML094W, strain GIM5, active compounds read low 1.02 | S. cerevisiae deletion strains, locus YMR219W, strain ESC1, active compounds read low 0.997 | S. cerevisiae deletion strains, locus YMR263W, strain SAP30, active compounds read low 1.03 | S. cerevisiae deletion strains, locus YNL128W, strain TEP1, active compounds read low 1.01 | S. cerevisiae deletion strains, locus YNL153C, strain GIM3, active compounds read low 1.02 | S. cerevisiae deletion strains, locus YNL298W, strain CLA4 (second series), active compounds read low 1.03 | S. cerevisiae deletion strains, locus YNL322C, strain KRE1, active compounds read low 1 | S. cerevisiae deletion strains, locus YNR030W, strain Alg12, active compounds read low 1.02 | S. cerevisiae deletion strains, locus YOL006C, strain TOP1, active compounds read low 1.06 | S. cerevisiae deletion strains, locus YPL055C, strain LGE1, active compounds read low 0.98 | S. cerevisiae deletion strains, locus YPL241C, strain CIN2, active compounds read low 1.02 | S. cerevisiae deletion strains, locus YPR135W, strain CTF4, active compounds read low 1.03 | S. cerevisiae strains, strain wild type, active compounds read low 1.01

CC(C)(C)C(=O)NC(=S)N/N=C\c1cc(Cl)cc(Cl)c1O
active: [19] 0.333 | [23] 0.566 | [24] 0.167 | [25] 0.48 | [29] 0.365 | [31] 0.546 | [32] 0.346 | [33] 0.165 | [1] 0.278 | [2] 0.144 | [34] 0.277 | [35] 0.248 | [3] 0.2 | [38] 0.215 | [40] 0.149 | [4] 0.182 | [41] 0.439 | [42] 0.286 | [43] 0.237 | [45] 0.332 | [5] 0.245 | [46] 0.224 | [47] 0.35 | [48] 0.285 | [50] 0.221 | [53] 0.19 | [6] 0.269 | [57] 0.18 | [59] 0.242 | [60] 0.245 | [61] 0.547 | [7] 0.173 | [63] 0.498 | [64] 0.27 | [65] 0.249 | [8] 0.285 | [71] 0.768
inactive: [10] 0.924 | [11] 0.937 | [12] 0.907 | [13] 0.936 | [14] 0.94 | [15] 0.94 | [16] 0.927 | [9] 0.949 | [17] 0.936 | [18] 0.961 | [20] 0.945 | [21] 0.918 | [22] 0.958 | [26] 0.924 | [27] 0.923 | [28] 0.947 | [30] 0.938 | [36] 0.933 | [37] 0.974 | [39] 0.922 | [44] 0.921 | [49] 0.919 | [51] 0.926 | [52] 0.924 | [54] 0.932 | [55] 0.953 | [56] 0.926 | [58] 0.916 | [62] 0.949 | [66] 0.93 | [67] 0.928 | [68] 0.969 | [69] 0.954 | [70] 0.958

CCOC(=O)N/N=C\c1cc(Cl)cc(Cl)c1O
active: [33] 0.251 | [1] 0.512 | [4] 0.473 | [41] 0.72 | [5] 0.67 | [46] 0.727 | [47] 0.425 | [50] 0.714 | [53] 0.679 | [6] 0.556 | [57] 0.621 | [60] 0.471 | [64] 0.67 | [8] 0.641
inactive: [10] 0.948 | [11] 0.95 | [12] 0.928 | [13] 0.951 | [14] 0.938 | [15] 0.941 | [16] 0.942 | [9] 0.95 | [17] 0.935 | [18] 0.914 | [19] 0.824 | [20] 0.946 | [21] 0.928 | [22] 0.926 | [23] 0.741 | [24] 0.765 | [25] 0.828 | [26] 0.94 | [27] 0.931 | [28] 0.942 | [29] 0.87 | [30] 0.938 | [31] 0.737 | [32] 0.665 | [2] 0.626 | [34] 0.655 | [35] 0.586 | [36] 0.943 | [3] 0.535 | [37] 0.877 | [38] 0.785 | [39] 0.935 | [40] 0.743 | [42] 0.814 | [43] 0.74 | [44] 0.932 | [45] 0.756 | [48] 0.789 | [49] 0.948 | [51] 0.936 | [52] 0.956 | [54] 0.947 | [55] 0.931 | [56] 0.934 | [58] 0.94 | [59] 0.784 | [61] 0.729 | [7] 0.69 | [62] 0.943 | [63] 0.747 | [65] 0.706 | [66] 0.944 | [67] 0.934 | [68] 0.918 | [69] 0.92 | [70] 0.92 | [71] 0.952
